About 79,000 compounds went through this panel and 15% of them were active in at least one assay; those are over-represented in the sample as a whole. Unmarked numbers belong to inactive results. Active and inactive are the calls of the source. Cut-off read from the data, not from the text of the source: active = growth inhibition above about 70%; inactive = the rest.
Key:
[1] = NCI Yeast Anticancer Drug Screen. Data for the rad50 strain (AID 155);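 note: 0% = growth of vehicle-only cultures of the same strain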; conditions: S. cerevisiae rad50 strain growth inhibition; at 50.0 µM; active compounds read high
Procedure, shortened: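 Vehicle-treated cultures provide the reference for the growth inhibition reported for compound-exposed, repair-deficient yeast.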

[2] = NCI Yeast Anticancer Drug Screen. Data for the mec2-1 strain (AID 157); conditions: S. cerevisiae mec2-1 strain, at 50.0 µM, active compounds read high
Procedure, shortened: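 Using mec2-1 yeast: add compound, measure growth, express inhibition versus vehicle-treated cultures.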

[3] = NCI Yeast Anticancer Drug Screen. Data for the sgs1 mgt1 strain (AID 161);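 note: 0% = growth of cultures given vehicle only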; conditions: S. cerevisiae sgs1 mgt1 strain, at 50.0 µM, active compounds read high
Procedure, shortened: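 This yeast growth screen uses a strain with defined DNA-repair lesions; compound-treated growth is compared with vehicle-treated growth.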

[4] = NCI Yeast Anticancer Drug Screen. Data for the cln2 rad14 strain (AID 165);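 note: 0% = growth equal to vehicle treated cultures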; conditions: S. cerevisiae cln2 rad14 strain, at 50.0 µM, active compounds read high
Procedure, shortened: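 Yeast strain cln2 rad14, bearing defects in cell cycle control and DNA repair, serves as the test system; values reflect growth inhibition compared with vehicle.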

[5] = NCI Yeast Anticancer Drug Screen. Data for the bub3 strain (AID 167); conditions: S. cerevisiae bub3 mutant strain, at 50.0 µM, active compounds read high
Procedure, shortened: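 Mutant yeast screening strain plus compound; vehicle-treated cultures serve as the 0% inhibition reference.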

[6] = NCI Yeast Anticancer Drug Screen. Data for the mlh1 rad18 strain (AID 175); conditions: S. cerevisiae mlh1 rad18 strain growth inhibition; at 50.0 µM; active compounds read high
Procedure, shortened: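 Steps: expose repair-defective yeast to compound; measure growth; express inhibition against vehicle-treated controls.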

Row | SMILES | growth inhibition [1] | growth inhibition [2] | growth inhibition [3] | growth inhibition [4] | growth inhibition [5] | growth inhibition [6]
1 | c1cncc(CCc2ccncc2)c1 | -18.9% | -60.9% | -27.2% | 12.3% | -14.2% | 18.6%
2 | CCC1(C)N=C(C)C(C)S1 (configuration not stated) | -7.6% | -1.3% | -13.7% | 4.9% | -16.3% | 6.2%
3 | Nc1nc2c(nnn2C2OC(CO)C(O)C2O)c(=O)[nH]1 (configuration not stated) | -4.6% | 5.65% | -5.3% | -37.5% | -16.8% | 9.45%
4 | O=P(O)(O)CCC(O)CO (configuration not stated) | -12.5% | 10.3% | -11.6% | -78.2% | 4.6% | -17.5%
5 | Nc1nc2c(c(=O)[nH]1)CN(CCCN1CCOCC1)CN2 | -36.2% | -26.1% | -19.1% | 68% | -30% | 0%
6 | CC(C)(C)NC(=O)Oc1ccc(-c2ccccc2)cc1 | 4.75% | 26.6% | 33% | -4.45% | 18.2% | 32.9%
7 | Nc1ccc(C(=O)O)c(O)c1.Nc1ccc(C(=O)O)c(O)c1.[Cu] | -13.4% | 2.4% | -20.3% | 3.6% | -1.95% | -5.05%
8 | O=C(O)C(Br)C(Br)C(=O)Nc1ccc(F)cc1 (configuration not stated) | 99.7% (active) | 99.7% (active) | 99.7% (active) | 98.3% (active) | 99.7% (active) | 99.3% (active)
9 | CCC1(COC(NC(=O)c2ccccc2)(C(F)(F)F)C(F)(F)F)COC1 | -14.2% | -1.9% | -32.2% | 14.1% | -24.2% | 7.05%
10 | COC(=O)CC1OCC=C2CN3CCC45C6=CC(=O)C(=O)C([N+](=O)[O-])=C6NC4C1C2CC35 (configuration not stated) | 0.8% | -22.4% | -15.4% | 8.3% | -4.8% | -17.8%
11 | CC(=O)Nc1cc2[nH]c(=O)c3cc(Cl)ccc3c2cc1[N+](=O)[O-] | 28.8% | 36.1% | 1.65% | 27.1% | 23.6% | 57.8%
12 | OC1c2ccccc2CC1Br (configuration not stated) | -4.8% | -3.8% | -9.25% | -25.4% | 7.65% | -8.15%
13 | COC(=O)/C=C/c1cc(OC)c2c(c1)C(C(=O)OC)C(c1ccc(O)c(OC)c1)O2 (configuration not stated) | -2.75% | 7.6% | -38.4% | -17.6% | -23.8% | -8.95%
14 | O=C(OCC1OC(n2cnc3c(Cl)ncnc32)C(OC(=O)c2ccccc2)C1OC(=O)c1ccccc1)c1ccccc1 (configuration not stated) | -16.6% | -21.2% | -13.2% | 5.6% | -12.8% | -13.3%
15 | CC(=O)Nc1c([N+](=O)[O-])cc(C2CCCCC2)cc1[N+](=O)[O-] | -8.05% | -7.25% | 4.25% | -34.5% | 23.2% | -9.85%
16 | Cc1nc2ccccn2c1N=Nc1ccc(C(=O)NN)cc1 | 7.3% | -15.1% | 0.1% | 10.8% | -10.8% | -18.4%
17 | Nc1ccc2cc(S(=O)(=O)O)cc(O)c2c1 | 28.8% | -4.55% | -34.5% | -85.8% | 6.85% | 15.2%
18 | CC(=O)OC12c3ccccc3-c3ccccc3C1C1C(=O)N(C)C(=O)C12Cl (configuration not stated) | -13.4% | -22.2% | -12.2% | 10.4% | 36.5% | 13.2%
19 | Cc1cc(N(CCC#N)CCC#N)ccc1N=Nc1ccccc1[N+](=O)[O-] | -44.7% | -38.1% | -13.3% | 12.8% | -32% | -24.1%

Row | SMILES | growth inhibition [1] | growth inhibition [2] | growth inhibition [3] | growth inhibition [4] | growth inhibition [5] | growth inhibition [6]
20 | CC(=O)CC(=O)Nc1ccc(NC(=O)CC(C)=O)cc1 | -13.5% | -30.9% | -21.1% | -0.55% | -23.5% | -15.9%
21 | O=C(Nc1ccc2ccccc2c1)c1ccc(Cl)c(Cl)c1 | -5% | 29.6% | 24.9% | -6.8% | 18.9% | 27.4%
22 | CCCCNC(=O)NC1CC(OC2CC(O)(C(C)=O)Cc3c(O)c4c(c(O)c32)C(=O)c2c(OC)cccc2C4=O)OC(C)C1O (configuration not stated) | 30.2% | 14.9% | 22.9% | 0.8% | 1.25% | 29.9%
23 | c1ccc(N2CCN(c3ccccn3)CC2)nc1 | -2.65% | -13.6% | 2.5% | -21.5% | -13.7% | -5.1%
24 | CN1C(=O)Cc2ccccc21 | 9.9% | -7.25% | -13.3% | 11.5% | 20.8% | -1.05%
25 | O=C(CC(=O)c1ccccc1)Nc1ccc(-c2nc3ccccc3c(=O)[nH]2)cc1 | 20.1% | 10.5% | 19.9% | 1.9% | 19.6% | 27.7%
26 | O=P(O)(O)CN1CCN(CP(=O)(O)O)CCN(CP(=O)(O)O)CCN(CP(=O)(O)O)CC1 | -39.9% | -16.8% | -8.75% | 12.1% | -0.05% | -19.1%
27 | COc1ccc(CC2=c3cc(OC)c(OC)cc3=CCN2)cc1OC | 12.1% | 4.5% | 9.7% | 12.2% | -2.85% | -5.75%
28 | CC1(O)C=CC(=O)C=C1 | 0.05% | 6.75% | -15.2% | 1.95% | -24.1% | -7.6%
29 | CCCCCCCCC(=O)OCC(=O)c1ccc(-c2ccccc2)cc1 | 10.8% | -15.3% | 3.35% | -7.85% | 3.3% | 3.65%
30 | COc1ccc(S(=O)c2coc3ccccc3c2=O)cc1 (configuration not stated) | 32.4% | -9.05% | 28.1% | 14.7% | 28.1% | 20.9%
31 | COc1ccccc1/C=C1\C(=O)N(C(=O)Cc2ccccc2)N=C1C | -4.4% | -8.15% | -54.2% | -10.8% | -3.85% | -25.4%
32 | Cc1noc2cccc(OCc3ccccc3)c12 | -32.2% | -40.5% | 5.4% | -0.6% | 17.4% | -9.2%
33 | COC(=O)C1C2CC3c4[nH]c5cc(OC)ccc5c4CCN3CC2CC(OC(=O)CCc2cc(OC)c(OC)c(OC)c2)C1OC (configuration not stated) | -3.35% | -0.2% | 4.25% | 13.4% | 14.7% | 9.85%
34 | CCOC(=O)/C=C/SCCCC(=O)O | 1.5% | -1.5% | 0.25% | -22.8% | -4.55% | 42.2%
35 | CCOC(O)(NC(=O)C(C(F)(F)F)C(F)(F)F)C(F)(F)F (configuration not stated) | 6.05% | -18.1% | -33.4% | -9.45% | -12.4% | -26.9%
36 | O=S(=O)(c1ccccc1)C1CCCCC1I (configuration not stated) | 45.9% | 3.5% | 21.4% | -30.5% | 23.7% | 18.8%
37 | COc1cc(C)c(C(=O)/C=C/c2cc(OC)c(O)c(OC)c2)cc1O | 55.7% | 36.9% | 39.6% | 35.6% | 46.2% | 46.7%
